# Reference: PubChem BioAssay (NCATS)
# “And” between values parts separate entries of the source, which are not always exact repeats. Identical values can stand only once. Results filed as inconclusive are left out. The source made the active and inactive calls. Unless noted, the call rests on the fitted dose curve; in most records, active means well fitted curve in the direction sought with a large enough effect; inconclusive means small, poorly fitted or top-dose-only effect, or another doubt; inactive means no such curve, though single readings can be large; an effect the other way counts as inactive or inconclusive.
# Experiments:
# [1] = Cell Viability - BJ (AID 421; calls by dose curve;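 further: potency means the concentration at half of the fitted maximal effect; cells exposed to compound for 40 hours at 37 °C before readout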); conditions: BJ fibroblast viability, qHTS
# How it was run: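 Normal human BJ foreskin fibroblasts, 1500/well in complete medium, treated 40 hr at 37 °C. Cellular ATP by CellTiter-Glo luminescence; normalized to DMSO and 100 uM tamoxifen, AC50 from Hill fit.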
# [2] = Cell Viability - HepG2 (AID 433; calls by dose curve;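 further: potency means the concentration at half of the fitted maximal effect; potency for ATP loss meaning cytotoxicity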); conditions: qHTS
# How it was run: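 HepG2 cells, 1500 per well, treated 40 hr at 37 °C in complete medium; viability from intracellular ATP by CellTiter-Glo luminescence. Normalized to DMSO and 100 uM tamoxifen; AC50 from Hill fit of qHTS concentration-response.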
# [3] = Cell Viability - MRC5 (AID 434; calls by dose curve;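 further: potency means the concentration at half of the fitted maximal effect; potency reflects cytotoxicity seen as loss of intracellular ATP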); conditions: MRC5 lung fibroblast viability, qHTS
# How it was run: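 MRC5 normal human lung fibroblasts, 1500 cells/well, exposed to compound for 40 hr at 37 C. Cellular ATP was read by CellTiter-Glo luminescence; data normalized to DMSO and 100 uM tamoxifen, with AC50 from Hill fits.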
# [4] = Cell Viability - SK-N-SH (AID 435; calls by dose curve;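 further: potency means the concentration at half of the fitted maximal effect; compound exposure lasted 40 h at 37 °C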); conditions: SK-N-SH neuroblastoma cell viability qHTS
# How it was run: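 SK-N-SH neuroblastoma cells (1500/well) treated 40 h at 37 °C in complete medium; viability read as cellular ATP by CellTiter-Glo luminescence. Normalized to DMSO and 100 uM tamoxifen; AC50 from Hill fits of qHTS concentration-response.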
# [5] = Cell Viability - NIH 3T3 (AID 541); conditions: NIH 3T3 cell viability, qHTS; activity change, negative = cytotoxicity: at 92.2 µM (top of the series);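 further: plate controls were DMSO alone for no effect and tamoxifen positive control for full effect; nearly all actives have a fitted effect of over 25% in size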
# How it was run: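 NIH 3T3 mouse embryo fibroblasts (1000 cells/well) were plated in complete medium and treated with compound for 40 hr at 37 °C. Viability was read as intracellular ATP by CellTiter-Glo luminescence; AC50 values came from Hill-equation fits of concentration-response data.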
# [6] = Cell Viability - HUV-EC-C (AID 542); conditions: HUV-EC-C endothelial cell viability, qHTS; series mostly up to 92.2 µM; further: on the % scale 0 is the no-effect control and ±100 the full control effect; nearly all actives have a fitted effect of over 35% in size
# How it was run: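 HUV-EC-C normal human vascular endothelial cells, 1000 cells/well, pre-incubated 5 hr at 37 °C, then exposed to compounds for 40 hr at 37 °C in complete medium. Viability measured as intracellular ATP by CellTiter-Glo luminescence; AC50 from Hill fits.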
# [7] = Cell Viability - H-4-II-E (AID 543); conditions: H-4-II-E rat hepatoma viability; series mostly up to 92.2 µM; further: nearly all actives have a fitted effect of over 35% in size; further: potency means the concentration at half of the fitted maximal effect
# How it was run: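 Rat hepatoma H-4-II-E cells (1500/well) were plated, incubated 5 hr at 37 °C, then exposed to compounds for 40 hr at 37 °C. Cellular ATP was read by CellTiter-Glo luminescence; AC50 came from Hill-equation fits of concentration-response data.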
# [8] = Cell Viability - SH-SY5Y (AID 544); conditions: SH-SY5Y neuroblastoma cell viability; viability change, negative = cytotoxic: at 92.2 µM (top of the series); further: nearly all actives have a fitted effect of over 55% in size
# How it was run: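 Human neuroblastoma SH-SY5Y cells (1500/well) in complete medium were exposed to compounds for 40 hr at 37 °C; intracellular ATP was then quantified by CellTiter-Glo luminescence after 20 min at room temperature. AC50 came from Hill-equation concentration-response fits.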
# [9] = Cell Viability - Renal Proximal Tubule (AID 545); conditions: renal proximal tubule cells viability; at 91.7 µM (top of the series), primary cells of rat origin unless noted; further: nearly all actives have a fitted effect of over 40% in size
# How it was run: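 Rat renal proximal tubule primary cells, 1000/well, exposed to compounds for 40 hr at 37 °C in complete medium; cellular ATP read by CellTiter-Glo luminescence. AC50 from concentration-response fitted with standard Hill equation.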
# [10] = Cell Viability - Mesenchymal (AID 546); conditions: mesenchymal cells viability, qHTS; series mostly up to 91.7 µM;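 further: cells exposed to compound for 40 hours before reading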
# How it was run: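 Human kidney mesenchymal cells from normal renal glomeruli, 1000 cells/well, rested 5 hr at 37 °C, then treated 40 hr at 37 °C in complete medium. Cellular ATP read by CellTiter-Glo luminescence; AC50 from Hill-equation fits.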
# [11] = Cellular Toxicity (caspase-3) Jurkat (AID 655); conditions: Jurkat caspase-3 activation, luminescence, DMSO = 0%, tamoxifen = 100%; at 92.2 µM (top of the series);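 further: cells exposed to compound for 16 h at 37 °C before reading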
# How it was run: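 Jurkat cells (5000/well) in complete medium exposed 16 h at 37 C; caspase-3/7 activity read by Caspase-Glo luminescence after 20 min at room temperature. Normalized to DMSO and 100 uM tamoxifen; AC50 from Hill fits.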
# [12] = Cellular Toxicity (caspase-3) HUV-EC-C (AID 656); conditions: HUV-EC-C cells, caspase-3 activation (apoptosis), vehicle = 0, 100 µM tamoxifen = 100%; series mostly up to 92.2 µM
# How it was run: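 HUV-EC-C cells (1000/well) in complete medium, compound-treated 16 h at 37 °C; caspase-3/7 activity read by Caspase-Glo 3/7 luminescence. Normalized to DMSO (basal) and 100 uM tamoxifen (100%); AC50 from Hill-equation concentration-response fits.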
# [13] = qHTS Assay for Identification of Small Molecule Inducers of Hypoxia Response (AID 2120; active means well fitted curve in the direction sought with a large enough effect in the signal ratio, with a control signal flat, not every such curve was filed as active; the % refers to the signal ratio; further: 0% is about no effect); conditions: hypoxia response reporter cells, beta-lactamase ratio readout; series mostly up to 104 µM
# How it was run: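 HRE-beta-lactamase reporter in CellSensor HRE-bla ME-180 cells, 2500 cells/well in Opti-MEM with 0.5% dialyzed FBS; compounds tested as titration series, 17 h at 37 degrees C. CCF4 substrate 2.5 h at room temperature; AC50 from 460/530 nm ratio.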
# [14] = qHTS assay for small molecule agonists of retinoid X receptor alpha signaling (AID 588544); conditions: HEK293T RXRa-UAS-bla, beta-lactamase reporter, 18 h; 530 nm emission
# [15] = qHTS assay for small molecule antagonists of retinoid X receptor alpha signaling (AID 588546; active means well fitted inhibition curve with a large enough effect in the signal ratio, with a control signal flat, not every such curve was filed as active; the % refers to the signal ratio;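 further: cells stimulated with 9-cis-retinoic acid as agonist; on the % scale 0 is the no-effect control and ±100 the full control effect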); conditions: HEK293T RXRa-UAS-bla, beta-lactamase ratio, antagonist mode; measured here: W530 green channel, cytotoxicity proxy
# How it was run: (§1)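 Beta-lactamase reporter inhibition, read as CCF4 fluorescence ratio (ex 405, em 460/530 nm) after 2 h at RT. HEK293T UAS-bla cells, 2500/well, were stimulated with 9-cis-RA at 500 or 100 nM final alongside test compound for 18 h at 37 C.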
# [16] = biological target: Retinoic acid receptor RXR-alpha (Homo sapiens) (UniProt P19793); assay: as above; conditions: HEK293T RXRa-UAS-bla, beta-lactamase ratio, antagonist mode
# Sequence of Retinoic acid receptor RXR-alpha (Homo sapiens) (P19793 whole entry, looked up): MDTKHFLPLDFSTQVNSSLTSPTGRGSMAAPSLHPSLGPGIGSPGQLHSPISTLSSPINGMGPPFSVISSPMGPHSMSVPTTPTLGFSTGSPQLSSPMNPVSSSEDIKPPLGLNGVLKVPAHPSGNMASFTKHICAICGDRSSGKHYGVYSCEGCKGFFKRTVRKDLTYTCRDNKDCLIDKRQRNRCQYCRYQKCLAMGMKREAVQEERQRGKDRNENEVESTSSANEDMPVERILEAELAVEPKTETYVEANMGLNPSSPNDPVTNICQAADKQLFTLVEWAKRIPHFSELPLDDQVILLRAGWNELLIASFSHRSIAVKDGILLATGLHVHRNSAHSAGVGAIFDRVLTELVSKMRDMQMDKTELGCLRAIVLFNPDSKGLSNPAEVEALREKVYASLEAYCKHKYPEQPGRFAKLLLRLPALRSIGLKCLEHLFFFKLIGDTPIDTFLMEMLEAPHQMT
# How it was run: as §1
# [17] = biological target: Peroxisome proliferator-activated receptor alpha (Homo sapiens) (UniProt Q07869); assay: qHTS assay for small molecule agonists of the peroxisome proliferator-activated receptor alpha (PPARalpha) signaling pathway (AID 651778); conditions: PathHunter PPARalpha complementation, chemiluminescence, 6 h; stronger effect = higher value; further: % of control where 0% means no effect
# Sequence of Peroxisome proliferator-activated receptor alpha (Homo sapiens) (Q07869 whole entry, looked up, the tested form may be a part): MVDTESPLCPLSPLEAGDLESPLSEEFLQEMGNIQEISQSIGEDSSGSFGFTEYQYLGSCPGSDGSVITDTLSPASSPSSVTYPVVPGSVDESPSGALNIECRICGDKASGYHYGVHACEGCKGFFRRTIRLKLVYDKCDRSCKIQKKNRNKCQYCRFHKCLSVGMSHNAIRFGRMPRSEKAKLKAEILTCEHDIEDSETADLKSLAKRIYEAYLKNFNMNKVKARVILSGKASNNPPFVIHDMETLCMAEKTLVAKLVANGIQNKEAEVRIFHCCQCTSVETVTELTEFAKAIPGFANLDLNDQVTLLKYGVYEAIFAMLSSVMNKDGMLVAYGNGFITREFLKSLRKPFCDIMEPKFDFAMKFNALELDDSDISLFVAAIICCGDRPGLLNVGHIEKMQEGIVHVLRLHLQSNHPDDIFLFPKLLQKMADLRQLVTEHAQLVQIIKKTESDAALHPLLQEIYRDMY
# How it was run: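 Enzyme-fragment complementation assay in which ligand-bound PPARalpha translocates and forms an active enzyme that generates chemiluminescence. Cells were plated overnight, exposed to compound for 6 hr at 37 C, and then given detection reagent for 60 min at room temperature.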
# [18] = qHTS assay for small molecule agonists of the antioxidant response element (ARE) signaling pathway measured by Nrf2-dependant transcriptional activity - cell viability counter screen (AID 720653; active means well fitted curve in the direction sought with a large enough effect in the repeat runs; an effect the other way counts as inactive or inconclusive; further: on the % scale 0 is the no-effect control and ±100 the full control effect); conditions: ARE-bla HepG2 viability, CellTiter-Glo ATP luminescence, 16 h; stronger effect = lower value
# How it was run: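 ARE-bla HepG2 cells treated with compounds for 16 h at 37C; this counter screen measures viability as intracellular ATP by CellTiter-Glo luminescence after 30 min at room temperature.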
# [19] = qHTS assay for cell viability of HEK293 cells (AID 743288); conditions: ATP luminescence (CellTiter-Glo), 18 h; max response: stronger effect = lower value; further: on the % scale 0 is the no-effect control and ±100 the full control effect; nearly all actives have a fitted effect of over 50% in size
# How it was run: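 Parental HEK293 cells, 2,000 per well, preincubated at least 5 h at 37 C, then exposed to compounds in DMSO for 18 h at 37 C. Viability by CellTiter-Glo ATP luminescence after 30 min at room temperature.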
# [20] = qHTS assay for cell viability of the p53RE-bla HCT-116 cell line (AID 743292); conditions: p53RE-bla HCT-116 viability, ATP luminescence, 16 h; series mostly up to 95 µM; further: on the % scale 0 is the no-effect control and ±100 the full control effect; nearly all actives have a fitted effect of over 55% in size
# How it was run: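 ATP-based luminescence, 16 h compound exposure at 37 C, p53RE-bla HCT-116 cells at 4,000/well.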
smiles,measurement,setting,value
Clc1nc(Cl)nc(Nc2ccccc2Cl)n1,Potency,[1],> 92 µM (inactive)
same,Potency,[2],> 92 µM (inactive)
same,Potency,[3],> 92 µM (inactive)
same,Potency,[4],> 92 µM (inactive)
same,"activity change, negative = cytotoxicity",[5],-3.86% (inactive)
same,Potency,[6],inactive
same,Potency,[7],inactive
same,Potency,[8],inactive
same,"activity change, negative = cytotoxicity",[9],-4.26% (inactive)
same,outcome,[10],inactive
same,caspase-3 activation,[11],0.489% (inactive)
same,outcome,[12],inactive
same,outcome,[13],inactive
same,max response,[14],-6.76%
same,max response,[15],1.32%
same,max response,[16],8.47% (inactive)
same,max response,[17],1.31% (inactive) and 8.11% (inactive)
same,max response,[18],-2.86% (inactive) and -6.99% (inactive)
same,max response,[19],1.75% (inactive) and 3.89% (inactive)
same,Potency,[20],inactive
ClC(Cl)=C(Cl)C(Cl)=C(Cl)Cl,Potency,[1],> 92 µM (inactive)
same,Potency,[2],> 92 µM (inactive)
same,Potency,[3],> 92 µM (inactive)
same,Potency,[4],> 92 µM (inactive)
same,"activity change, negative = cytotoxicity",[5],-27.5% (inactive)
same,Potency,[6],inactive
same,Potency,[7],inactive
same,Potency,[8],inactive
same,"activity change, negative = cytotoxicity",[9],-4.45% (inactive)
same,outcome,[10],inactive
same,caspase-3 activation,[11],-0.64% (inactive)
same,outcome,[12],inactive
same,outcome,[13],inactive
same,max response,[14],-9.28% and -8.5%
same,max response,[15],-3.71% and -13.6%
same,max response,[16],-0.928% (inactive) and 1.51% (inactive)
same,max response,[17],-0.178% (inactive) and -1.05% (inactive)
same,max response,[18],5.78% (inactive) and -15% (inactive)
same,max response,[19],3.55% (inactive) and -1.89% (inactive)
same,Potency,[20],inactive
c1ccc(OP(Oc2ccccc2)Oc2ccccc2)cc1,Potency,[1],> 92 µM (inactive)
same,Potency,[2],> 92 µM (inactive)
same,Potency,[3],> 92 µM (inactive)
same,Potency,[4],> 92 µM (inactive)
same,"activity change, negative = cytotoxicity",[5],7% (inactive)
same,Potency,[6],inactive
same,Potency,[7],inactive
same,Potency,[8],inactive
same,"activity change, negative = cytotoxicity",[9],1.28% (inactive)
same,outcome,[10],inactive
same,caspase-3 activation,[11],-1.12% (inactive)
same,outcome,[12],inactive
same,outcome,[13],inactive
same,max response,[14],3.52% and -16.1%
same,max response,[15],-3.76% and -10.6%
same,max response,[16],4.67% (inactive) and -4.17% (inactive)
same,max response,[17],-2.33% (inactive) and -1.84% (inactive)
same,max response,[18],3.55% (inactive) and -14.3% (inactive)
same,max response,[19],-13.6% (inactive) and -7.52% (inactive)
same,Potency,[20],inactive
CC(C)(OO)c1ccccc1,Potency,[1],> 92 µM (inactive)
same,Potency,[2],> 92 µM (inactive)
same,Potency,[3],> 92 µM (inactive)
same,Potency,[4],> 92 µM (inactive)
same,"activity change, negative = cytotoxicity",[5],-123% (active)
same,Potency,[6],inactive
same,Potency,[7],25.1 µM (active)
same,"viability change, negative = cytotoxic",[8],-82.7% (active)
same,"activity change, negative = cytotoxicity",[9],-8.61% (inactive)
same,outcome,[10],inactive
same,caspase-3 activation,[11],-2.32% (inactive)
same,outcome,[12],inactive
same,outcome,[13],inactive
same,max response,[14],21.6% and -3.11%
same,max response,[15],16% and -6.37%
same,max response,[16],2.62% (inactive) and 5.92% (inactive)
same,max response,[17],-1.59% (inactive) and -0.102% (inactive)
same,max response,[18],-8.73% (inactive) and -2.9% (inactive)
same,max response,[19],-6.54% (inactive) and -1.29% (inactive)
same,Potency,[20],inactive
